From PubChem BioAssay (NCATS)
Where “and” joins values, the source holds several entries; their conditions need not be identical. Equal entries are not always repeated. Results filed as inconclusive are left out. Calls of active or inactive are those of the source. Unless noted, calls follow the shape of the dose curve; as a rule, active = well fitted curve in the direction sought with a large enough effect; inconclusive = small, poorly fitted or top-dose-only effect, or another doubt; inactive = no such curve, though single readings can be large; an effect the other way counts as inactive or inconclusive.

Columns and labels:
[1] = Cell Viability - NIH 3T3 (AID 541); details: NIH 3T3 cell viability, qHTS; activity change, negative = cytotoxicity: at 92.2 µM (top of the series);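 also: plate controls were DMSO alone for no effect and tamoxifen positive control for full effect; nearly all actives have a fitted effect of over 25% in size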
Summary of the method: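 Cells seeded at 1000/well, rested 5 hr at 37 °C, then dosed and incubated 40 hr at 37 °C. CellTiter-Glo added, 20 min room temperature, luminescence read. AC50 by Hill fit.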

[2] = Cell Viability - LYMP2-002 (AID 977);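 also: compound exposure lasted 24 h at 37 °C; plate controls were DMSO only for no effect and 92 µM tetraoctylammonium bromide for full effect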
Summary of the method: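 Human lymphoblastoid cells, 2500/well, complete medium; 5 h 37 C settle; compound 24 h 37 C; CellTiter-Glo, 30 min RT; luminescence. Decrease in ATP = cytotoxicity; AC50 via Hill equation.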

[3] = target: Peroxisome proliferator-activated receptor delta (Homo sapiens) (UniProt Q03181); assay: qHTS assay for small molecule agonists of peroxisome proliferator-activated receptor delta signaling (AID 588534; calls by dose curve;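 also: 0% = DMSO basal wells and 100% = positive control agonist at 10 µM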)
Summary of the method: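 Agonist-mode qHTS; reporter cells, 5 hrs 37 C pre-incubation; compound titration, 18 hrs 37 C; CCF4 dye, 2 hrs RT; fluorescence read. EC50/efficacy via Hill fit.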

[4] = qHTS assay for small molecule antagonists of peroxisome proliferator-activated receptor delta signaling (AID 588535; active = well fitted inhibition curve with a large enough effect in the signal ratio, with a control signal flat, not every such curve was filed as active; the % refers to the signal ratio;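 as to max response: cells co-treated with a PPAR-delta agonist as stimulator during compound exposure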); details: HEK293T PPARd-UAS-bla, beta-lactamase FRET ratio, 18 h; 460 nm channel
Summary of the method: (§1)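 Fluorescence from CCF4-loaded GeneBLAzer PPAR-delta-UAS-bla HEK293T cells (2 hrs RT loading) quantified reporter inhibition after an 18 hr, 37 C compound exposure across a titration.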

[5] = target: Peroxisome proliferator-activated receptor delta (Homo sapiens) (UniProt Q03181); assay: as above
Summary of the method: as §1

[6] = target: Peroxisome proliferator-activated receptor gamma (Homo sapiens) (UniProt P37231); assay: qHTS assay for small molecule antagonists of peroxisome proliferator-activated receptor gamma signaling (AID 588537; active = well fitted inhibition curve with a large enough effect in the signal ratio, with a control signal flat, not every such curve was filed as active; the % refers to the signal ratio;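 also: reporter cells co-stimulated with 50 nM rosiglitazone agonist during compound treatment; % of control where 0% means no effect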)
Summary of the method: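 Fluorescence at 460 and 530 nm (405 nm excitation) reported beta-lactamase cleavage of CCF4 after 2 h room-temperature loading. HEK293 reporter cells in 1% charcoal/dextran-treated FBS had received compound and rosiglitazone for 16 h.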

[7] = target: Vitamin D3 receptor (Homo sapiens) (UniProt P11473); assay: qHTS assay for small molecule antagonists of vitamin D receptor signaling (AID 588541; calls by dose curve;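 also: receptor activated by calcitriol during compound treatment; % is scaled to controls: 0 for no effect and ±100 for the full control effect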)
Summary of the method: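 VDR-UAS-bla HEK293T cells in 2% charcoal-stripped FBS were stimulated with 1-alpha,25-dihydroxyvitamin D3 (3 nM final) plus compound for 16 h at 37 C. The beta-lactamase CCF4 readout was normalized to 50 nM agonist and DMSO, and Hill fits gave IC50.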

[8] = qHTS assay for small molecule agonists of the antioxidant response element (ARE) signaling pathway (AID 651741; active = well fitted activation curve with a large enough effect in the signal ratio; the % refers to the signal ratio; also: potency is read from the fitted curve at half-maximal effect; as to activation: % of control where 0% means no effect)
Summary of the method: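 Stably integrated ARE-beta-lactamase reporter HepG2 cells; 16 h compound incubation, 37 C; LiveBLAzer FRET substrate 2 h at room temperature; fluorescence intensity.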

[9] = qHTS assay for small molecule activators of the p53 signaling pathway (AID 651743; active = well fitted activation curve with a large enough effect in the signal ratio, not every such curve was filed as active; the % refers to the signal ratio; also: potency is read from the fitted curve at half-maximal effect; as to activation: % of control where 0% means no effect); details: HCT-116 p53RE-bla, beta-lactamase FRET ratio, 16 h; activation: stronger effect = higher value
Summary of the method: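 Following 16 hours of compound exposure at 37 C, HCT-116 cells bearing the p53RE-bla reporter were loaded with LiveBLAzer B/G FRET substrate for 2 hours at room temperature and fluorescence intensity was recorded.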

[10] = qHTS assay for environmental chemicals that activate the Aryl hydrocarbon Receptor (AhR) signaling pathway (AID 651777); details: 1A2-DRE human hepatoma cells, luciferase, 24 h; activation: stronger effect = higher value; also: % of control where 0% means no effect; nearly all actives have a fitted effect of over 15% in size
Summary of the method: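 Following a 24 hr incubation with test chemicals at 37 C and 5% CO2, 1A2-DRE human hepatoma cells received One-Glo reagent; after 30 min at room temperature, luciferase output reflected CYP1A2 induction via AhR.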

[11] = qHTS assay for small molecule antagonists of the retinoid-related orphan receptor gamma (ROR-gamma) signaling pathway - cell viability counter screen (AID 720652; active = well fitted curve in the direction sought with a large enough effect in the repeat runs; an effect the other way counts as inactive or inconclusive;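 also: CHO reporter cells with doxycycline-induced ROR-gamma expression; compound exposure lasted 16 hr before ATP read; % is scaled to controls: 0 for no effect and ±100 for the full control effect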)
Summary of the method: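 Steps: seed CHO cells bearing TET-inducible ROR and ROR response element-luciferase; rest 5 hr at 37 C; add compound, then doxycycline; incubate 16 hr; add CellTiter-Glo and read luminescence as ATP-based viability.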

[12] = Cell Viability - Jurkat (AID 426;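 active = dose-dependent loss of cell ATP signal giving a full or clear fitted curve, ranked by lower potency value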;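 also: potency is read from the fitted curve at half-maximal effect; cells exposed to compound for 40 hours at 37 °C before ATP read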); details: qHTS
Summary of the method: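 Cells of the human T-cell leukemia line Jurkat (E6-1) are seeded at 5000 per well, treated with compound across a concentration range for 40 hours at 37 °C, then lysed with CellTiter-Glo; luminescence reports ATP.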

[13] = Cell Viability - LYMP1-003 - Assay at 40 hr (AID 964); also: % is scaled to controls: 0 for no effect and ±100 for the full control effect; nearly all actives have a fitted effect of over 60% in size
Summary of the method: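 Luminescent ATP signal (CellTiter-Glo) served as the viability read-out after 40 hr compound treatment of human lymphoblastoid LYMP1-003 cells at 37 C. Decreases in ATP were fitted with the Hill equation to give AC50.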

[14] = Cell Viability - LYMP2-015 (AID 971);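 also: 0% = DMSO only and full effect = 92 µM tetraoctylammonium bromide; nearly all actives have a fitted effect of over 55% in size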
Summary of the method: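 Cells are seeded at 2500 per well and incubated 5 hr at 37 C. Compounds are added across a concentration series for 24 hr at 37 C. CellTiter-Glo is added, and luminescence is read after 30 min at room temperature.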

[15] = target: Glucocorticoid receptor (Homo sapiens) (UniProt P04150); assay: qHTS assay for small molecule agonists of glucocorticoid receptor signaling (AID 588532; active = well fitted curve in the direction sought with a large enough effect in the signal ratio, with a control signal flat; the % refers to the signal ratio;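 also: 100% = dexamethasone at 0.1 µM and 0% = DMSO only wells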); details: HeLa MMTV-bla, beta-lactamase ratio, agonist, 18 h; stronger effect = higher value; percent of dexamethasone control, DMSO zero
Summary of the method: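 MMTV-bla HeLa beta-lactamase reporter cells in 1% charcoal/dextran FBS medium, compounds up to 92 uM for 18 h at 37 C, CCF4 readout; normalized to 0.1 uM dexamethasone (100%), EC50 and efficacy from Hill fits.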

[16] = target: Estrogen receptor (Homo sapiens) (UniProt P03372); assay: qHTS assay for small molecule antagonists of estrogen receptor alpha signaling (AID 588513; active = well fitted curve in the direction sought with a large enough effect in the signal ratio, with a control signal flat, not every such curve was filed as active; the % refers to the signal ratio; also: % is scaled to controls: 0 for no effect and ±100 for the full control effect)
Summary of the method: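 Beta-lactamase reporter, antagonist mode, HEK 293 GripTite cells; 0.5nM E2 stimulus, 18 h, 37 C; CCF4 dye 2 h RT; fluorescence. IC50 and efficacy from Hill fits, normalized to E2 and DMSO.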

[17] = target: Estrogen receptor (Homo sapiens) (UniProt P03372); assay: qHTS assay for small molecule agonists of estrogen receptor alpha signaling (AID 588514; calls by dose curve;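 also: 0% = vehicle only and 100% = reference agonist; nearly all actives have a fitted effect of over 70% in size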)
Summary of the method: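 Efficacy is expressed against 20 nM 17-beta-estradiol (100%) and DMSO basal (0%); EC50 from Hill equation. Assay: beta-lactamase reporter in ER-alpha-UAS-bla HEK 293 cells, 18 h compound incubation, CCF4 detection.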

[18] = target: Bile acid receptor (Homo sapiens) (UniProt Q96RI1); assay: qHTS assay for small molecule agonists of farnesoid X receptor signaling (AID 588527; calls by dose curve;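 also: 0% = vehicle basal and 100% = reference agonist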); details: HEK293T FXR-UAS-bla, beta-lactamase ratio, 16 h; stronger effect = higher value
Summary of the method: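 Agonist-mode beta-lactamase reporter in GeneBLAzer FXR-UAS-bla HEK293T cells, titration up to 92 uM, 16 h exposure at 37 C, CCF4 fluorescence. Response scaled to DMSO (0%) and 100 uM chenodeoxycholic acid (100%), then Hill-fitted for EC50 and efficacy.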

[19] = target: Glucocorticoid receptor (Homo sapiens) (UniProt P04150); assay: qHTS assay for small molecule antagonists of glucocorticoid receptor signaling (AID 588533; active = well fitted inhibition curve with a large enough effect in the signal ratio, with a control signal flat, not every such curve was filed as active; the % refers to the signal ratio; also: % is scaled to controls: 0 for no effect and ±100 for the full control effect)
Summary of the method: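 Antagonist-mode qHTS: compound titrations added to GRE-bla HeLa cells, then dexamethasone 2 nM final; 18 h, 37 C. CCF4 FRET fluorescence normalized to dexamethasone and DMSO; IC50 from Hill fit.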

[20] = target: Nuclear receptor ROR-gamma (Homo sapiens) (UniProt P51449); assay: qHTS assay for small molecule antagonists of the retinoid-related orphan receptor gamma (ROR-gamma) signaling pathway (AID 651802);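 also: CHO cells with doxycycline-induced ROR-gamma expression; % is scaled to controls: 0 for no effect and ±100 for the full control effect; nearly all actives have a fitted effect of over 60% in size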
Summary of the method: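 Steps: cells dispensed; compound or DMSO transferred by pin tool; doxycycline added to induce the ROR response element-driven luciferase; plates held 16hr at 37C; ONE-Glo added and luminescence measured.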

Sequence of Peroxisome proliferator-activated receptor gamma (Homo sapiens) (P37231 whole entry, looked up): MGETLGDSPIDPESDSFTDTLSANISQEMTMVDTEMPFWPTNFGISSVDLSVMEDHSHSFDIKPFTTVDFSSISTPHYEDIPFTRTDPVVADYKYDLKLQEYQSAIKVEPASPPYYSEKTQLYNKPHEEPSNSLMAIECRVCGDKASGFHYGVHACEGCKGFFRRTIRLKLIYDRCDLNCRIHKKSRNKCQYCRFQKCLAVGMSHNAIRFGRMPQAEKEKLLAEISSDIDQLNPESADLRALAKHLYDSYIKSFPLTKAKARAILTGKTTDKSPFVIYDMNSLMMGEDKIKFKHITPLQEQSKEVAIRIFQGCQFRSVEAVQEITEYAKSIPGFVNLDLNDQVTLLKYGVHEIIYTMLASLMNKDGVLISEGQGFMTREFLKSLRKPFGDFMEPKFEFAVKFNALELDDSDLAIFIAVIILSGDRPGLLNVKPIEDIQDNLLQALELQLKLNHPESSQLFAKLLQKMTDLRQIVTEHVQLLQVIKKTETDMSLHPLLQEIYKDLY
Sequence of Peroxisome proliferator-activated receptor delta (Homo sapiens) (Q03181 whole entry, looked up): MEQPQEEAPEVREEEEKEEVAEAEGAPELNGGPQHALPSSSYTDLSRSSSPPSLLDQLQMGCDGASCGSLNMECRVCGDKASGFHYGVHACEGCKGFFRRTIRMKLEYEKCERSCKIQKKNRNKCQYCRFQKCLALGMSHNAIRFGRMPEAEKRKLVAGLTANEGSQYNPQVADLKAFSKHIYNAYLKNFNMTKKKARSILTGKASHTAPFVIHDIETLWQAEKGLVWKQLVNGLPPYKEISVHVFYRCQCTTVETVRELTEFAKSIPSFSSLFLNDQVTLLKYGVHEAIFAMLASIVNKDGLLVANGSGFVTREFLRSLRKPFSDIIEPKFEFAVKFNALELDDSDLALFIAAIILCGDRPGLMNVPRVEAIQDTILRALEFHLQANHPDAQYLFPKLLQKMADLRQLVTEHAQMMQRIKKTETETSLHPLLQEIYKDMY
Sequence of Bile acid receptor (Homo sapiens) (Q96RI1 whole entry, looked up): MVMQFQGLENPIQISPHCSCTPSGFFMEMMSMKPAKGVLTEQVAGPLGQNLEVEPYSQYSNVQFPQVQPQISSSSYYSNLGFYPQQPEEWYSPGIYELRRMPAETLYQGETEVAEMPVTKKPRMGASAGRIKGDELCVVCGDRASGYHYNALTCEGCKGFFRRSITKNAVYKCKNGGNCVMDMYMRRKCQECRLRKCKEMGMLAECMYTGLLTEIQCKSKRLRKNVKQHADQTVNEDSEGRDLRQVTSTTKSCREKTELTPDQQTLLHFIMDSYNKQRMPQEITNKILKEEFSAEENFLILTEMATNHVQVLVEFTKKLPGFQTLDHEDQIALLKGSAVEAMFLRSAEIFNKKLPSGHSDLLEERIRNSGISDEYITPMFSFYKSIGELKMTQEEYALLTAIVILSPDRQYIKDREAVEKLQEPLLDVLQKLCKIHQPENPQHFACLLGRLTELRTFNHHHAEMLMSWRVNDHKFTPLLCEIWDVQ
Sequence of Estrogen receptor (Homo sapiens) (P03372 whole entry, looked up): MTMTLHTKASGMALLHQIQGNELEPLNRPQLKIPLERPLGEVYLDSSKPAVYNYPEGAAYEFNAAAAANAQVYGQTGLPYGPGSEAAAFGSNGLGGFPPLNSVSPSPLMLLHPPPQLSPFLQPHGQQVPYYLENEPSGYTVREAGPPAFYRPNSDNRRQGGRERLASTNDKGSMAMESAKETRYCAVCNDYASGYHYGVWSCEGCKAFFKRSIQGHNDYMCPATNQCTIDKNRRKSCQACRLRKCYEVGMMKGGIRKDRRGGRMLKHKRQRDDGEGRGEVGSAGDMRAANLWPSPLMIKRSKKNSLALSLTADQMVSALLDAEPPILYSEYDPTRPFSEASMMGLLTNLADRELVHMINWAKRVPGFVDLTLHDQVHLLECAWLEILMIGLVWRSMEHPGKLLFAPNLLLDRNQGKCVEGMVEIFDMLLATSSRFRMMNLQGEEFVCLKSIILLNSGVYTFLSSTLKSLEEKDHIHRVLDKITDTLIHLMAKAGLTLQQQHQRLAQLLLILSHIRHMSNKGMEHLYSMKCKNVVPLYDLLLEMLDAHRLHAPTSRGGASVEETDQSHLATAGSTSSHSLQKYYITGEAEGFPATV
Sequence of Vitamin D3 receptor (Homo sapiens) (P11473 whole entry, looked up): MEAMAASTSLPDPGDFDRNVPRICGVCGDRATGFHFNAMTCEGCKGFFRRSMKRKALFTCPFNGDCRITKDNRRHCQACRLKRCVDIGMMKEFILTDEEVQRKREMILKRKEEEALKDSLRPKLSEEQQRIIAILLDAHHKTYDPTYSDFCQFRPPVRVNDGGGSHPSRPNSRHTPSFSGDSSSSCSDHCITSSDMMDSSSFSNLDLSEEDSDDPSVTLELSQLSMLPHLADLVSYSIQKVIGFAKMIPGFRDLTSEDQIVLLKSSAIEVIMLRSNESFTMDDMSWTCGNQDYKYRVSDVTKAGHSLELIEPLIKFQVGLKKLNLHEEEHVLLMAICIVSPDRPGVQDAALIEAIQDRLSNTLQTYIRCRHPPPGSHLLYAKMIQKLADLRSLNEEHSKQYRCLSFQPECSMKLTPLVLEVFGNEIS
Sequence of Glucocorticoid receptor (Homo sapiens) (P04150 whole entry, looked up): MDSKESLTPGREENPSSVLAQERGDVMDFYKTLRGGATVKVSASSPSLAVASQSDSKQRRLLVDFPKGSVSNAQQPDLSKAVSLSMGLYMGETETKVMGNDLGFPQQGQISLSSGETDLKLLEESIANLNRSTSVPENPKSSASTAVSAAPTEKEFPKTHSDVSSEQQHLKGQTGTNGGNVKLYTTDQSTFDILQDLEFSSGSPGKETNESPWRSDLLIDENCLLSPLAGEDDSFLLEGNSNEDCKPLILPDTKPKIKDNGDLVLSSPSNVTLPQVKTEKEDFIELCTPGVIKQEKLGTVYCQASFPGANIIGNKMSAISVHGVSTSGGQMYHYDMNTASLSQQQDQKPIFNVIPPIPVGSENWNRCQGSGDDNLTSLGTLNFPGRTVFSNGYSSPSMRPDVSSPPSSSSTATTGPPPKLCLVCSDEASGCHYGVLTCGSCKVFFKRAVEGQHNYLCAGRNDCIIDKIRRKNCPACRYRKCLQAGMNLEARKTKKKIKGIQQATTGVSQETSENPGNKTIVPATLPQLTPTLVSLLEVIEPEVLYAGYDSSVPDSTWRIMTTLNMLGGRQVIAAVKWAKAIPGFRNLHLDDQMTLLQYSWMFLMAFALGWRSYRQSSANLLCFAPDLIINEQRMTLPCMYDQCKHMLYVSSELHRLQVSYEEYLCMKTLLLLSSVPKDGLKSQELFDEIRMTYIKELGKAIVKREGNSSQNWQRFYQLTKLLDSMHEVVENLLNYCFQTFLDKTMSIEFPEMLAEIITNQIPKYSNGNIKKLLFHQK
Sequence of Nuclear receptor ROR-gamma (Homo sapiens) (P51449 whole entry, looked up): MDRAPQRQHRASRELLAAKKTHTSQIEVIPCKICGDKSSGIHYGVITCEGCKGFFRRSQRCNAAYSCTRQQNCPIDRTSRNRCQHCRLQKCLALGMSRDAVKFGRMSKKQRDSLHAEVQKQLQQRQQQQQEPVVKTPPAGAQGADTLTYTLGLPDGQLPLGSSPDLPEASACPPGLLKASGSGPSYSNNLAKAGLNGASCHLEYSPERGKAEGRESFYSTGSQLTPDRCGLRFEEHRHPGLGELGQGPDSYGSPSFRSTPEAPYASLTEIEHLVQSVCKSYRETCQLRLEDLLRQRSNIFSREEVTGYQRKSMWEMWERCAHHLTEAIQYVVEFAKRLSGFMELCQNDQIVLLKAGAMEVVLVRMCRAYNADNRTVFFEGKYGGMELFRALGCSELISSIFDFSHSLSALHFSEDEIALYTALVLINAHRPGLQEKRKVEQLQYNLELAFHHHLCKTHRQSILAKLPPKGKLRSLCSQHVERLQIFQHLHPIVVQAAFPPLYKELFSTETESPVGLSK

c1ccc2c(c1)CCNC2
5.94%: max response [4]
inactive: Potency [1] | Potency [2] | outcome [3] | outcome [5] | Potency [6] | outcome [7] | Potency [8] | activation [9] -2.09% | activation [10] -1.3% | Potency [11]

Oc1cc(Cl)c(Cl)c(Cl)c1Cl
active: Potency [12] 54.1 µM | Potency [8] 11.9 µM | Potency [9] 39.8 µM
inactive: Potency [13] | Potency [14] | Potency [2] | activation [15] 5.92% | activation [10] 4.37%

Nc1c(Cl)cc([N+](=O)[O-])cc1Cl
inactive: Potency [1] | Potency [13] | Potency [14] | Potency [2] | Potency [16] | Potency [17] | activation [18] -3.3% and 0.0652% | activation [15] -0.898% | outcome [19] | Potency [6] | outcome [7] | activation [10] -0.0582% and 1.9%
8.87% and 11.4%: max response [4]

Cc1ccc(N)cc1Cl
inactive: Potency [12] > 92 µM | Potency [1] | Potency [16] | Potency [17] | Potency [6] | outcome [7]

CN=C=O
61.5%: max response [4]
inactive: Potency [12] > 92 µM | Potency [1] | Potency [13] | Potency [14] | Potency [2] | outcome [3] | outcome [5] | Potency [8] | activation [9] -2.98% | Potency [11]

NC1CCC(CC2CCC(N)CC2)CC1 (configuration not stated)
-9.87%: max response [4]
inactive: Potency [12] > 92 µM | Potency [13] | Potency [16] | Potency [17] | activation [18] -0.153% and 0.847% | activation [15] 2.97% and -18.9% | outcome [19] | outcome [3] | outcome [5] | Potency [6] | Potency [8] | activation [9] -3.72% and -4.21% | activation [10] -0.669% and 0.679% | Potency [20] | Potency [11]

Cl/C=C/CCl
inactive: Potency [1] | Potency [14] | Potency [2] | activation [15] 1.37% | outcome [19] | outcome [3] | Potency [6] | outcome [7] | Potency [8] | activation [9] -2.05% | Potency [20] | Potency [11]
5.14%: max response [4]

O=C(O)C(Cl)(Cl)Br
inactive: Potency [12] > 92 µM | Potency [13] | Potency [2] | activation [18] -1.03% | activation [15] -2.11% | outcome [19] | outcome [3] | Potency [6] | outcome [7] | activation [9] -0.303% | activation [10] 0.0306% | Potency [11]
active: Potency [8] 42.2 µM

CNC(=O)O/N=C/C(C)(C)S(C)=O (configuration not stated)
8.11% and 9.71%: max response [4]
inactive: Potency [12] > 92 µM | Potency [13] | Potency [14] | Potency [2] | Potency [16] | Potency [17] | activation [18] -0.355% and 3.36% | activation [15] 15.3% and 5.05% | outcome [19] | outcome [3] | outcome [5] | Potency [6] | outcome [7] | activation [9] -0.482% and 5.01% | Potency [20]

O=C(O)c1cc(Cl)ccc1Cl
35.4%: max response [4]
inactive: Potency [12] > 92 µM | Potency [1] | Potency [13] | Potency [14] | Potency [2] | activation [18] -1.21% | activation [15] -4.37% | outcome [19] | outcome [3] | outcome [5] | outcome [7] | Potency [8] | activation [9] -4.12% | Potency [20] | Potency [11]

CC(C)(Cl)Cl
inactive: Potency [12] > 92 µM | Potency [1] | Potency [13] | Potency [2] | outcome [3] | outcome [5] | Potency [6] | Potency [8] | activation [9] -1.59% | activation [10] 0.894% | Potency [11]
-19.4%: max response [4]

CCCCOC(=O)c1ccccc1N
-36.1%: max response [4]
inactive: Potency [12] > 92 µM | Potency [1] | Potency [14] | activation [18] 0.511% | activation [15] -1.38% | outcome [19] | outcome [3] | outcome [7] | activation [10] 0.138% | Potency [11]

CN(C)c1ccccc1
inactive: Potency [12] > 92 µM | Potency [1] | Potency [13] | Potency [14] | activation [18] -2.07% | activation [15] -11% | outcome [19] | outcome [7] | Potency [8] | Potency [11]

C=CCBr
inactive: Potency [12] > 92 µM | Potency [1] | Potency [13] | Potency [14] | Potency [2] | Potency [16] | Potency [17] | activation [18] -2.82% | activation [15] 0.974% | outcome [7] | Potency [8] | Potency [20]

CCCCCCCCCCCOC(=O)c1ccccc1C(=O)OCCCCCCCCCCC
inactive: Potency [12] > 92 µM | Potency [1] | Potency [14] | Potency [2] | Potency [16] | Potency [17] | activation [15] 3.4% | outcome [19] | outcome [3] | outcome [5] | Potency [6] | outcome [7] | Potency [8] | activation [9] 2.34% | activation [10] -2.18% | Potency [20] | Potency [11]
-38.8%: max response [4]
